# Screening results as filed in PubChem.
# The list is not random: actives were taken first. Their share in the collection is about 19%.
# DT40 TDP1 CPT: growth inhibition of DT40 Tdp1-/-;hTDP1 cells with camptothecin (screen for TDP1 inhibitors) | chicken DT40 Tdp1-/-;hTDP1 cells + 20 nM CPT, ATP luminescence, 48 h | Potency, µM (highest dose often 46.2 µM), without a hit: at the top dose activity change, negative = growth inhibition, usual class: inhibitors | 12% of 420,000 active | AID 686979; note: nearly all actives have a fitted effect of over 55% in size
#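 Chicken DT40 Tdp1-/- cells complemented with human TDP1, 400 cells/well, exposed to compounds plus 20 nM camptothecin for at least 48 h at 37 C; viability read as ATP content by CellTiter-Glo luminescence.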
# HT1080NT lethal: kills 2HG-producing HT-1080-NT fibrosarcoma cells | 1.6% of 360,000 active | Potency, µM (highest dose often 46.1 µM), without a hit: at the top dose activity, negative = less viability, usual class: cytotoxic | HT-1080-NT fibrosarcoma viability, CellTiter-Glo ATP luminescence, 48 h;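 note: NT is the 2HG producing partner of a matched IDH1 knockdown line; 0% = DMSO-treated cells and -100% = media-only wells without cells; nearly all actives have a fitted effect of over 55% in size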
#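 Toxicity toward the 2HG-producing NT line was scored as %Activity, normalised to DMSO and no-cell wells, from CellTiter-Glo luminescence after 48 hours' treatment.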
# HT1080 IDH1KD tx: HT-1080 IDH1 knockdown cell toxicity (counter line); AID 686971; 2% of 360,000 active; HT-1080 IDH1 knockdown viability, ATP luminescence, 48 h; Potency, µM (doses to about 46.1 µM), for inactives: at the top dose activity, negative = toxicity, usual class: cytotoxic;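 note: 0% = DMSO wells and -100% = cell-free medium wells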
#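 % activity derives from luminescence (CellTiter-Glo), normalised to DMSO and no-cell wells. HT-1080-IDH1KD cells, 750/well, had 48 h compound exposure at 37 °C.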
# KB-V1 cytotox: KB-V1 MDR subline cytotoxicity; KB-V1 MDR cells viability, CellTiter-Glo, 72 h; Potency, µM (doses to about 46.1 µM), most hits filed as cytotoxic; 3.4% of 400,000 active; AID 1347076; note: nearly all actives have a fitted effect of over 60% in size
#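 Potencies derive from concentration-effect curves fitted to normalized luminescence (CellTiter-Glo) of KB-V1 cells treated for 72 h at 37 degrees C in phenol-red-free DMEM containing 10% FBS.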
# DT40 TDP1 no CPT: qHTS for Inhibitors of human tyrosyl-DNA phosphodiesterase 1 (TDP1): qHTS in cells in absence of CPT; DT40 Tdp1-/- hTDP1 cells, no CPT, ATP luminescence, 48 h; Potency, µM (titrated, usually from 46.2 µM), without a hit: at the top dose activity change, negative = growth inhibition, most hits filed as inhibitors; 15% of 420,000 active; note: nearly all actives have a fitted effect of over 55% in size
#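 Luminescent ATP content (CellTiter-Glo) served as the growth readout. Knockout chicken DT40 cells expressing human TDP1 were exposed to compounds without camptothecin for a minimum 48 hr at 37 °C.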
# KB-3-1 cytotox: kills parental KB-3-1 adenocarcinoma cells. Potency, µM (doses to about 46.1 µM), most hits filed as cytotoxic. KB-3-1 viability, CellTiter-Glo ATP luminescence, 72 h. 1.4% of 400,000 active; note: nearly all actives have a fitted effect of over 60% in size
#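 Luminescent ATP read-out (CellTiter-Glo) measures survival of drug-naive KB-3-1 cells after 72 h compound exposure at 37 °C. Titration series was screened from lowest to highest concentration, with DMSO vehicle plates as background controls.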
# * hit, by the source's call; i = inactive; ? = inconclusive; . = not tested or not shown; [ ] = remark or other dose. Calls come from the whole dose curve; as a rule, active = well fitted curve in the direction sought with a large enough effect; inconclusive = small, poorly fitted or top-dose-only effect, or another doubt; inactive = no such curve, though single readings can be large; an effect the other way counts as inactive or inconclusive. Unless noted, % is set by controls: 0 for no effect and ±100 for the full control effect; potency is the fitted concentration of half-maximal effect.
SMILES,DT40 TDP1 CPT,HT1080NT lethal,HT1080 IDH1KD tx,KB-V1 cytotox,DT40 TDP1 no CPT,KB-3-1 cytotox
COC(=O)c1ccc(-n2nnnc2SCC(=O)N2CCCCC2)cc1,-8%,-5%,-15%,21µM*,-16%,i
COc1cccc(N2CC(NC(=O)c3cccs3)CC2=O)c1 (stereo not given),3%,.,.,.,-8%,.
O=C(C1CCCCC1)N1CCN(c2ccnc3cc(Cl)ccc23)CC1,10µM*,-9%,?,?,12µM*,?
N#C/C(C(=O)N1CCCCC1)=C1/N=C(N)c2ccccc21,4%,0%,10%,i,3%,i
COC(=O)c1cc(C#N)c(N2CC(C)OC(C)C2)nc1C (stereo not given),-6%,-4%,12%,i,-10%,i
CCCOc1ccc(Cc2c(Cl)nc(SC)nc2N(C)C)cc1,?,-19%,-17%,i,15µM*,?
CS(=O)(=O)N1CCc2ccc(NC(=O)C3CCCO3)cc2C1 (stereo not given),2%,5%,7%,i,12%,i
Cc1oc(C(=O)Nc2ccc(O)cc2)cc1COc1ccccc1,?,-13%,?,i,16µM*,i
COc1ccc(OCC(=O)NCc2ccc3c(c2)CCN3C(=O)c2ccc(F)cc2)cc1,-29%,.,.,i,?,i
COc1ccc(Nc2c3c(nc4ccc(NC(=O)c5cc(Cl)ccc5OC)cc24)CCCC3)cc1OC,1.6µM*,.,.,?,0.82µM*,?
Cc1ccc(NC(=O)c2cc(N3C(=O)C=CC3=O)ccc2N2CCOCC2)cc1,0.82µM*,?,23µM*,i,2.3µM*,?
CCOC(=O)c1cc(-c2ccccc2)sc1NC(=O)C(C)C,-30%,19%,12%,i,?,i
CCOC(=O)N(C)c1c(CC)nc2c(OCCC3CCCCC3)cccn12,?,?,?,i,16µM*,i
CC(C)N1CSC(=S)N(Cc2ccccc2)C1,4.1µM*,1%,0%,i,4.1µM*,i
COc1ccc(/C=C2\C(=O)NC(=O)c3ccccc32)cc1OC,1.6µM*,0%,12%,i,1.5µM*,i
Clc1ccc2nc(SCc3nnc(-c4ccccc4)o3)[nH]c2c1,5%,-14%,2%,16µM*,?,i
COc1ccccc1N1CCN(C(=O)c2c(-c3ccccc3)noc2C)CC1,10µM*,?,15µM*,?,7.3µM*,4.6µM*
O=C(CCCCCn1c(=S)[nH]c2cc3c(cc2c1=O)OCO3)N1CCN(C(=O)c2ccco2)CC1,-23%,-24%,-3%,i,-29%,i
CC(C)(C)OC(=O)N1CCC(c2c(C(=O)NCc3ccco3)cnn2-c2ccccc2)CC1,?,.,.,i,?,i
Cc1ccc(-n2nc3c(c2NC(=O)c2c(-c4ccccc4Cl)noc2C)CSC3)cc1,26µM*,?,?,i,?,i
COc1ccccc1Nc1ncnc2ccccc12,?,7%,9%,i,-4%,i
O=C(Nc1ccc(C(F)(F)F)cc1)c1csc(-c2ccncc2)n1,-10%,-17%,-24%,?,?,i
CN1CCN(C(=O)/C(=C/c2cn(S(=O)(=O)N(C)C)c3ccccc23)NC(=O)c2ccccc2)CC1,-1%,-26%,-14%,i,1%,i
O=C(Nc1ccc(O)cc1)c1ccc(C(=O)c2ccccc2)o1,25µM*,-2%,-1%,i,20µM*,i
CN1C(=O)/C(=C/c2ccccc2F)Sc2ccc(C(=O)NCC3CCCO3)cc21 (stereo not given),23µM*,-10%,?,i,?,i
